Test [1] concerns Plasmodium falciparum Sir2 (PF13_0152, Sir2A). The test can be described thus: Plasmodium falciparum Sir2A binding compounds – biochemical, small-molecule microarray, 635 nm fluorescence, primary screen (AID 1098).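 Note: score merges spot fluorescence intensity with its signal-to-noise ratio.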 Conditions: fluorescence 635 nm, higher = more signal.
The nature of test [2]: probe aDKK1 binding to arrayed compounds – biochemical, biotinylated probe, 635/667 nm fluorescence, primary screen (AID 1099).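 Note: score merges 667nm spot fluorescence with signal to noise across triplicate slides; reference of the scale not given here.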 To be noted: small-molecule microarray, higher = more signal.
Test [3] can be described thus: probe aCHRDL2 binding to arrayed compounds – biochemical, biotinylated probe, 635/667 nm fluorescence, primary screen (AID 1100). To be noted: small-molecule microarray, higher = more signal.
Test [4] is described as follows: change in splice reporter luminescence, either direction, cell-based, HEK293, spliceosome inhibition project, primary screen (AID 1101).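 Note: HEK293 cells carrying a splicing-competent luciferase reporter gene; test concentration not given here.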 Conditions: HEK293 splicing luciferase reporter, 24 h, higher = more signal, called active from +8 up or from −8 down. In general terms: A reporter such as luciferase makes a cellular process visible.
Test [5] addresses Fibroblast growth factor 10 (Homo sapiens) (UniProt O15520). The test can be described thus: compounds binding fibroblast growth factor 10 – biochemical, small-molecule microarray, 635 nm fluorescence, primary screen (AID 1102). To be noted: FGF10 binding, fluorescence 635 nm, higher = more signal.
The subject of test [6] is glycogen synthase kinase-3 (GSK3A per assay name; protocol says GSK3B). The test can be described thus: compounds binding glycogen synthase kinase-3 – biochemical, small-molecule microarray, 635 nm fluorescence, GSK3A, primary screen (AID 1103). Note: the record names both GSK3A and GSK3B. To be noted: fluorescence 635 nm, higher = more signal.
Test [7] has as its target Epidermal growth factor receptor (Homo sapiens) (UniProt P00533). The test can be described thus: compounds binding epidermal growth factor receptor – biochemical, small-molecule microarray, 635 nm fluorescence, primary screen (AID 1104).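 Note: score merges 667 nm emission intensity with spot signal to noise over triplicate slides.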 Conditions: EGFR binding, higher = more signal.
For test [8], the target named is Follistatin-related protein 3 (Homo sapiens) (UniProt O95633). The test can be described thus: compounds binding follistatin-related protein 3 – biochemical, small-molecule microarray, 635 nm fluorescence, primary screen (AID 1105).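 Note: score merges emission near 667 nm and signal to noise per printed spot across three slides.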 To be noted: FSTL3 binding, higher = more signal.
Chain of Follistatin-related protein 3 (Homo sapiens) (O95633 whole entry, looked up): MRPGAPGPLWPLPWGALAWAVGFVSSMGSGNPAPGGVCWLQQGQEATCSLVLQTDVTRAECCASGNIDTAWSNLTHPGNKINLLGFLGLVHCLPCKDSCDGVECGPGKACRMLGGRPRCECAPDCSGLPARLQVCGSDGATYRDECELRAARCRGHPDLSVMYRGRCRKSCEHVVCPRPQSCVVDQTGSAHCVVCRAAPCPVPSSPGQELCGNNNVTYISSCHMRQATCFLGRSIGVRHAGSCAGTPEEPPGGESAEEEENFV
For test [9], the target named is Dickkopf-related protein 1 (Homo sapiens) (UniProt O94907). The test can be described thus: small molecules binding DKK1 protein – biochemical, small-molecule microarray, 635 nm fluorescence scan, primary screen (AID 1106).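 Note: score merges emission near 667 nm with signal to noise over three replicate slides.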 Conditions: higher = more signal.
Chain of Dickkopf-related protein 1 (Homo sapiens) (O94907 whole entry, looked up): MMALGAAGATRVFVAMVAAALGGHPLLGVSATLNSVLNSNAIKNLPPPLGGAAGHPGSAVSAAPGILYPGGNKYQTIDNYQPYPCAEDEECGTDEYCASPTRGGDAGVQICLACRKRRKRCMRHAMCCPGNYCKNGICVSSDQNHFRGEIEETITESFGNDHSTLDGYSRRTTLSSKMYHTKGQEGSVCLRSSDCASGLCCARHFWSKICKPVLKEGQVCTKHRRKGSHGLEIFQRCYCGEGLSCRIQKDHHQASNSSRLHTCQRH
In test [10] the test system is Inhibin beta A chain (activin A). The test can be described thus: small molecules binding activin A – biochemical, small-molecule microarray, 635 nm fluorescence scan, primary screen (AID 1107).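 Note: mouse activin A protein probed at 4.33 µg/mL on printed slides; score merges bound-protein fluorescence near 667 nm with spot signal-to-noise.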 Conditions: INHBA, higher = more signal.

Structures are written as SMILES. The source made the active and inactive calls.

Chain of Fibroblast growth factor 10 (Homo sapiens) (O15520 whole entry, looked up): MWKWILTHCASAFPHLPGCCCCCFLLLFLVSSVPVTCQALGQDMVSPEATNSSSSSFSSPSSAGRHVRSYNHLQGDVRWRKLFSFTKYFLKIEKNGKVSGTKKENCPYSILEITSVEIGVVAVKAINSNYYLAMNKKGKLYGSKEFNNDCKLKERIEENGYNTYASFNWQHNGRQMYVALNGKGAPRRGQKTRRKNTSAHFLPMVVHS
Chain of Epidermal growth factor receptor (Homo sapiens) (P00533 whole entry, looked up): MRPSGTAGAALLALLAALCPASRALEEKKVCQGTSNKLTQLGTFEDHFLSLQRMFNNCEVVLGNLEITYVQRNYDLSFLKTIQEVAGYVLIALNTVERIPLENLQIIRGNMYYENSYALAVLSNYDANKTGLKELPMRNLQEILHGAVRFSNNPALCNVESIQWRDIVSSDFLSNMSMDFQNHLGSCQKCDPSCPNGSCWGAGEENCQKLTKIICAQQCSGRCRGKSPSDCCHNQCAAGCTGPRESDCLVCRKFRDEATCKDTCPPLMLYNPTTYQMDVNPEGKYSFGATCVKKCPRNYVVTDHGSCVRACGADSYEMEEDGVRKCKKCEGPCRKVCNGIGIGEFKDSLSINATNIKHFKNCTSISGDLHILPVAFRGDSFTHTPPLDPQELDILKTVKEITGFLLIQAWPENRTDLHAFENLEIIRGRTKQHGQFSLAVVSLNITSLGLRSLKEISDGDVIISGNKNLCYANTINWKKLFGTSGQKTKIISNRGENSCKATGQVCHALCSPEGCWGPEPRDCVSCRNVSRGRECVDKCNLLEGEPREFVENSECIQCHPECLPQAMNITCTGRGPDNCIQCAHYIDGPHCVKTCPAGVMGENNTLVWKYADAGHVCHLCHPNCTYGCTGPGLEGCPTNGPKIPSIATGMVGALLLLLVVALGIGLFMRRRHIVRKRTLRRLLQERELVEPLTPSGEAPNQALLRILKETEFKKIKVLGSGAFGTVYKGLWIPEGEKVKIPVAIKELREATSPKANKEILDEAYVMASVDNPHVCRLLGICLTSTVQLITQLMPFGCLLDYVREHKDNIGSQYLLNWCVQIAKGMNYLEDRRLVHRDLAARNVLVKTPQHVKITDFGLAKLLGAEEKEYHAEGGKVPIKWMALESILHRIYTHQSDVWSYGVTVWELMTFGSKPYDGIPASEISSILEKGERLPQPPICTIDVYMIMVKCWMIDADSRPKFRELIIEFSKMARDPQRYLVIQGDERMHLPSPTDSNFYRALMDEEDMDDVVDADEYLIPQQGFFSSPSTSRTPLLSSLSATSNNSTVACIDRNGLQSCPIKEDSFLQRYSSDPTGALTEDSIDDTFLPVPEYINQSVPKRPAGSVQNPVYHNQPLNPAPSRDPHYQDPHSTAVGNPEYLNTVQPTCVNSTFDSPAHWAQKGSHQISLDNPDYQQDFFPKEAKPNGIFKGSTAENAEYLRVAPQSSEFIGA

On to `CCOC(=O)[C@H](Cc1ccccc1)NC(=O)CCC1CC(OC(=O)NCc2ccc3c(c2)OCO3)CC2(CCCC(COC(=O)NCCOC)O2)O1` (stereo not given in full), for which the composite z-score in test [1] was 0.857; in [2], -0.219; in test [3], -0.49; in test [5], 1.28; in test [6], 1.2; in [7], 0.584. Also, the composite z-score is 1.01 in test [8], 0.437 in test [9] and -0.169 in [10]. In addition, in [4], the z-score was -0.991 (inactive).
On to `CC(C)=CCCC(C)=CCON=C1C[C@@H](O)[C@@H](O)[C@@H]2[C@@H]3C(=O)N([C@@H](C)c4ccccc4)C(=O)[C@@H]3CC[C@@H]12`, for which the composite z-score in [1] was 0.277; in test [2], -0.213; in [3] it was -0.572; in test [5], 0.461; in [6] it was 0.598; in test [7], 0.407. The composite z-score in test [8] was found to be 0.319; in test [9], 0.134; in test [10] it was 0.521. Moreover, the z-score in test [4] was -0.168 (inactive).
In the case of `C#CCCCON=C1C[C@@H](O)[C@@H](O)[C@@H]2[C@@H]3C(=O)N(C4CCCCC4)C(=O)[C@@H]3CC[C@@H]12`, the composite z-score was 0.369 in test [1]; 0.0266 in [2]; -0.287 in [3]; 0.743 in test [5]; -0.0432 in test [6]; 0.336 in [7]. In addition, the composite z-score stood at 0.556 in test [8], 0.692 in [9] and 0.265 in [10]. The z-score in test [4] is 0.466 (inactive).
With `CC(=O)OC[C@H]1O[C@H](CC=NOC(C)CN2CCCCc3nc(C)c(C)cc32)C=C[C@@H]1OC(C)=O` (stereo not given in full), the composite z-score in test [1] is 1.14; in test [2], -0.0799; in test [3], -0.199; in [5], 0.83; in test [6], 1.31; in [7] it was 1.59. The composite z-score in [8] was found to be 1.31; in [9], 1.68; in [10], 1.13. Further, in [4], the z-score is 0.375 (inactive).
Consider `CC(C)[C@@H](OCc1ccccc1)[C@H](C)C=NO[C@@H](C)c1cn([C@H](CO)Cc2ccccc2)nn1`, for which the composite z-score was 0.38 in [1]; -0.215 in [2]; -0.357 in test [3]; -0.045 in [5]; 0.148 in test [6]; -0.0006 in test [7]. For the same compound, the composite z-score in test [8] is 0.105; in test [9] it was -0.477; in test [10], -0.245. Besides, the z-score in test [4] is 0.357 (inactive).
As for `COc1ccc(O[C@H]2C=C[C@@H](c3ccccc3)O[C@@H]2CON=C2c3cc(OC)ccc3O[C@H](c3cccc(OC)c3)[C@H]2O)cc1`, the composite z-score is -0.177 in [1]; 0.242 in test [2]; -0.279 in test [3]; 0.886 in test [5]; 0.192 in [6]; 0.531 in test [7]. For the same compound, the composite z-score in test [8] is 0.589; in [9] it was 0.434; in test [10] it was -0.393. In test [4], the z-score is 0.65 (inactive).
As to `C#CCCCON=C1C[C@@H](O)[C@@H](O)[C@@H]2[C@@H]3C(=O)N(C[C@@H]4CCCO4)C(=O)[C@@H]3CC[C@H]12`, the composite z-score was 0.407 in [1]; -0.201 in test [2]; -0.346 in test [3]; 0.331 in test [5]; 0.444 in [6]; 0.451 in [7]. Further, the figures for the composite z-score in test [8], in [9] and in test [10] were 0.457, 0.481 and -0.0374, respectively. Moreover, the z-score in [4] is 0.44 (inactive).
As to `CCCNC(=O)OC[C@H]1O[C@H](CCON=C[C@@H](NS(=O)(=O)c2ccc(C)cc2)[C@H](C)C=CCC(=O)OC)C=C[C@@H]1Oc1ccc(OC)cc1`, the composite z-score in test [1] was -0.289; in [2] it was -0.0175; in [3], 0.0838; in [5] it was -0.0511; in test [6], -0.54; in test [7] it was -0.147. In addition, the composite z-score in [8] is -0.293; in [9], -0.0968; in test [10] it was 0.32. Besides, the z-score in [4] is -0.362 (inactive).
Regarding `COc1ccc(COC(=O)NN=C2C[C@@H](O)[C@@H](O)[C@@H]3[C@@H]4C(=O)N(Cc5ccc6c(c5)OCO6)C(=O)[C@@H]4CC[C@H]23)cc1`, the composite z-score in [1] was -0.218; in [2], 1.16; in test [3], 1.41; in [5], -0.67; in test [6], -0.104; in test [7], -0.953. In addition, the figures for the composite z-score in test [8], in test [9] and in test [10] were -0.152, -1.03 and 0.991, respectively. Also, the z-score in test [4] is 0.491 (inactive).
Take `CCc1cc2c(nc1CC)CCN(CCC(C)=NOCC[C@@H]1C=C[C@H](OC(C)=O)[C@@H](COC(C)=O)O1)C2`: the composite z-score in [1] is 1.05; in test [2] it was 0.0092; in test [3] it was 0.343; in test [5] it was -0.0488; in [6], 0.459; in test [7], 0.789. In addition, the composite z-score amounted to 0.332 in [8], 0.301 in [9] and 1.29 in test [10]. Besides, the z-score in [4] is 0.192 (inactive).
As for `CC(=O)OC[C@H]1O[C@H](CC=NO[C@@H](C)c2cc(-c3c(C)cc(C)cc3C)no2)C=C[C@@H]1OC(C)=O`, the composite z-score in test [1] is -0.229; in test [2], -0.341; in [3], 0.0256; in test [5], -0.151; in test [6], -0.55; in [7], 0.0164. The composite z-score is -0.037 in test [8], -0.0281 in [9] and 0.363 in test [10]. For the same compound, in test [4], the z-score was 0.708 (inactive).
As for `CC(=O)OC[C@H]1O[C@H](CC=NOC[C@@H](O)COCc2ccco2)C=C[C@@H]1OC(C)=O`, the composite z-score was 0.717 in test [1]; -0.233 in test [2]; -1.06 in [3]; 0.397 in [5]; 1.24 in test [6]; 1.58 in test [7]. For the same compound, the composite z-score was determined as 1.37 in test [8], 1.74 in test [9] and 1.14 in test [10]. The z-score in test [4] is -0.0391 (inactive).
With `COC(=O)C1=C(C)N(Cc2ccccc2)C2=C3C(=O)OCC[C@@H]3[C@@](O)(C(=O)OC)C(=O)N2[C@@H]1c1ccccc1`, the composite z-score in [1] is 0.126; in test [2] it was -0.117; in [3], -0.538; in test [5], 0.325; in [6], 0.51; in [7], 0.526. The figures for the composite z-score in test [8], in test [9] and in test [10] were 0.495, 0.563 and 0.312, respectively. Also, in [4], the z-score was -0.403 (inactive).
As to `CO[C@@H]1COC(=O)[C@H](COCc2ccccc2)NC(=O)CC=C[C@@H](C)[C@H](OC)COC(=O)[C@@H](C)NC(=O)CC=C[C@H]1C`, the composite z-score in test [1] is 1.57; in test [2], -0.556; in [3], -0.97; in test [5], 0.0278; in test [6] it was -0.314; in test [7] it was 0.378. The composite z-score in test [8] was found to be 0.754; in test [9], 1.16; in test [10], 1.84. Further, the z-score in test [4] is 0.0772 (inactive).
For the compound `CCCNC(=O)OC[C@H]1O[C@H](CCON=C[C@@H](C)[C@H](OCc2ccccc2)C(C)C)C=C[C@@H]1Oc1ccc(OC)cc1`, the composite z-score in [1] was -0.369; in test [2], -0.275; in test [3], -0.228; in test [5], -0.302; in test [6] it was -1.32; in test [7], 0.332. In addition, the figures for the composite z-score in [8], in test [9] and in [10] were -0.245, 0.159 and 0.33, respectively. For the same compound, the z-score in test [4] is -1.54 (inactive).
In the case of `CO[C@@H](C1CCCCC1)[C@@H](C)[C@H](OCc1cccc(Br)c1)[C@@H](C)CO`, the composite z-score in test [1] was -0.317; in test [2] it was -0.359; in test [3], -0.426; in [5], 0.512; in test [6], -0.314; in test [7], 0.823. For the same compound, the composite z-score stood at 0.171 in test [8], 0.385 in test [9] and 0.247 in [10]. In addition, in test [4], the z-score was 0.899 (inactive).
Take `CCOC(=O)[C@H](CC(C)C)NC(=O)CCC1CC(OC(=O)NCCc2ccc(F)cc2)CC2(CCCC(COC(=O)NCc3cccc4ccccc34)O2)O1` (stereo not given in full): the composite z-score in test [1] was 0.66; in [2] it was -0.0464; in test [3], -0.224; in test [5], 0.176; in [6], 0.121; in test [7], 0.55. Moreover, the composite z-score was 0.135 in [8], 0.678 in test [9] and -0.583 in test [10]. In addition, in test [4], the z-score was -1.61 (inactive).

The values are drawn from PubChem BioAssay.
